Reference: PubChem BioAssay (NCATS)
Records with an inconclusive call do not appear. The source made the active and inactive calls. Unless noted, calls follow the shape of the dose curve; as a rule, active = well fitted curve in the direction sought with a large enough effect; inconclusive = small, poorly fitted or top-dose-only effect, or another doubt; inactive = no such curve, though single readings can be large; an effect the other way counts as inactive or inconclusive.

Experiments:
[1] = Cell Viability - BJ (AID 421; calls by dose curve;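 also: potency is read from the fitted curve at half-maximal effect; cells exposed to compound for 40 hours at 37 °C before readout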); conditions: BJ fibroblast viability, qHTS
Method in brief: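 Quantitative HTS: ATP depletion in BJ cells after 40 hr compound exposure in complete culture medium, detected with CellTiter-Glo; AC50 from standard Hill fits.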

[2] = Cell Viability - Jurkat (AID 426;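 active = dose-dependent loss of cell ATP signal giving a full or clear fitted curve, ranked by lower potency value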;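 also: potency is read from the fitted curve at half-maximal effect; cells exposed to compound for 40 hours at 37 °C before ATP read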); conditions: qHTS
Method in brief: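 Seed 5000 Jurkat E6-1 cells/well; add compound; incubate 40 hr at 37 °C; add CellTiter-Glo; wait 20 min at room temperature; read luminescence. Fit concentration-response with Hill equation for AC50.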

[3] = Cell Viability - Hek293 (AID 427;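 active = compounds whose dose-response curve shows a full or clear partial loss of cell viability, called from curve shape rather than a numeric limit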;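 also: potency is read from the fitted curve at half-maximal effect; cells exposed to compound for 40 hours at 37 °C before reading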); conditions: qHTS
Method in brief: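 AC50 values derive from Hill-modelled concentration-response of ATP-based luminescence, normalized between DMSO-only and 100 uM tamoxifen controls. Cells were exposed in complete culture medium for 40 hr at 37 °C before detection.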

[4] = Cell Viability - HepG2 (AID 433; calls by dose curve;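 also: potency is read from the fitted curve at half-maximal effect; potency for ATP loss meaning cytotoxicity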); conditions: qHTS
Method in brief: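 Cytotoxicity is scored as loss of intracellular ATP in HepG2 cells exposed to compounds for 40 h. Concentration-response curves, normalized to DMSO and 100 uM tamoxifen, give AC50 values.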

[5] = Cell Viability - MRC5 (AID 434; calls by dose curve;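 also: potency is read from the fitted curve at half-maximal effect; cells exposed to compound for 40 hours at 37 °C; potency reflects cytotoxicity seen as loss of intracellular ATP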); conditions: MRC5 lung fibroblast viability, qHTS
Method in brief: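 qHTS cytotoxicity in human lung fibroblast MRC5 cells; 40 hr treatment, 37 °C; cellular ATP by luciferase luminescence; DMSO = 0%, 100 uM tamoxifen = 100% inhibition; Hill-fit AC50.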

[6] = Cell Viability - SK-N-SH (AID 435; calls by dose curve;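 also: potency is read from the fitted curve at half-maximal effect; compound exposure lasted 40 h at 37 °C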); conditions: SK-N-SH neuroblastoma cell viability qHTS
Method in brief: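 Cells seeded at 1500 per well and incubated 5 hr at 37 °C. Compound added, then 40 hr at 37 °C. CellTiter-Glo added, 20 min at room temperature, luminescence read.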

[7] = biological target: Mitogen-activated protein kinase 10 (Mus musculus) (UniProt Q61831); assay: JNK3 AlphaScreen Assay (AID 530; active = well fitted curve in either direction with a large enough effect, not every such curve was filed as active;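 also: kinase came from lysate of stimulated human HepG2 cells; signal reports phosphorylation of biotinylated GST-cJun 1-79 at Ser73 with 10 µM ATP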); conditions: JNK3 lysate, c-Jun phosphorylation; series mostly up to 57.1 µM
Method in brief: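 Room-temperature AlphaScreen kinase assay; pre-activated HepG2 lysate as JNK3 source, biotin-GST-cJun(1-79) substrate, 10 uM ATP, compound 15 min preincubation.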

[8] = Cell Viability - N2a (AID 540); conditions: N2a mouse neuroblastoma cell viability; series mostly up to 92.2 µM;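 also: cells exposed to compound for 40 h at 37 °C; nearly all actives have a fitted effect of over 45% in size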
Method in brief: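 First, 1500 N2a cells per well incubate 5 hr at 37 °C; next, compounds are added and incubated 40 hr at 37 °C; finally CellTiter-Glo is added and luminescence read after 20 min, with AC50 derived by Hill modeling.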

[9] = Cell Viability - NIH 3T3 (AID 541); conditions: NIH 3T3 cell viability, qHTS; series mostly up to 92.2 µM; also: nearly all actives have a fitted effect of over 25% in size
Method in brief: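 AC50 values reflect concentration-dependent loss of intracellular ATP in NIH 3T3 cells after 40 hr treatment in complete culture medium, quantified by luciferase-based luminescence.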

[10] = Cell Viability - HUV-EC-C (AID 542); conditions: HUV-EC-C endothelial cell viability, qHTS; series mostly up to 92.2 µM; also: nearly all actives have a fitted effect of over 35% in size
Method in brief: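 Decrease in cellular ATP, quantified by luciferase luminescence, reflects toxicity in normal human vascular endothelial HUV-EC-C cells given compound for 40 hr in complete culture medium. Values are AC50s from concentration-response curves.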

[11] = Cell Viability - H-4-II-E (AID 543); conditions: H-4-II-E rat hepatoma viability; series mostly up to 92.2 µM; also: nearly all actives have a fitted effect of over 35% in size
Method in brief: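 Here, cytotoxicity is measured in the rat hepatoma line H-4-II-E as loss of intracellular ATP after 40 hr compound treatment, detected by luciferase luminescence.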

[12] = Cell Viability - SH-SY5Y (AID 544); conditions: SH-SY5Y neuroblastoma cell viability; series mostly up to 92.2 µM; also: nearly all actives have a fitted effect of over 55% in size
Method in brief: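 Cytotoxicity is scored as a concentration-dependent fall in intracellular ATP in human SH-SY5Y cells treated 40 hr in complete culture medium. Potency is expressed as AC50 from a Hill equation fit.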

[13] = Cell Viability - Renal Proximal Tubule (AID 545); conditions: renal proximal tubule cells viability, primary cells of rat origin; series mostly up to 91.7 µM; also: nearly all actives have a fitted effect of over 40% in size
Method in brief: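 Cytotoxicity is scored as a concentration-dependent drop in cellular ATP in primary rat renal proximal tubule cells exposed for 40 hr. AC50 derives from Hill modelling.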

[14] = Cell Viability - Mesenchymal (AID 546); conditions: mesenchymal cells viability, qHTS; series mostly up to 91.7 µM;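 also: cells exposed to compound for 40 hours before reading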
Method in brief: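 AC50 values reflect the drop in intracellular ATP in a human kidney mesenchymal line derived from normal glomeruli. Treatment lasts 40 hr at 37 °C in complete medium, and the signal comes from CellTiter-Glo luminescence.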

[15] = Cellular Toxicity (caspase-3) HepG2 (AID 654); conditions: HepG2 caspase-3 activation, luminescence, 0% = DMSO only, 100% = tamoxifen; series mostly up to 92.2 µM;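 also: cells exposed to compound for 16 hours before reading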
Method in brief: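 qHTS, HepG2, 1500 cells/well, complete medium; cpd 16 h 37 °C; Caspase-Glo 3/7, 20 min RT; lum. Norm: DMSO vs 100 uM tamoxifen; AC50 Hill fit.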

[16] = Cellular Toxicity (caspase-3) Jurkat (AID 655); conditions: Jurkat caspase-3 activation, luminescence, DMSO = 0%, tamoxifen = 100%; series mostly up to 92.2 µM;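 also: cells exposed to compound for 16 h at 37 °C before reading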
Method in brief: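 Caspase 3/7 activation is scored as increased luminescence in Jurkat cells cultured with compound for 16 hours in complete medium. AC50 values come from Hill fits of qHTS concentration-response data normalized to DMSO and 100 uM tamoxifen controls.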

[17] = Cellular Toxicity (caspase-3) HUV-EC-C (AID 656); conditions: HUV-EC-C cells, caspase-3 activation (apoptosis), vehicle = 0, 100 µM tamoxifen = 100%; series mostly up to 92.2 µM
Method in brief: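 Read-out: luminescence proportional to caspase 3/7 activity, measured 20 min after adding Caspase-Glo 3/7 reagent. Cells (HUV-EC-C) had received compound for 16 hr at 37°C. Increases relative to DMSO and 100 uM tamoxifen gave concentration-response AC50 values.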

[18] = Cellular Toxicity (caspase-3) SHSY5Y (AID 657); conditions: SH-SY5Y caspase-3 activation, DMSO zero, 10 µM staurosporine = 100%; series mostly up to 91.7 µM;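 also: cells exposed to compound for 16 hours at 37 °C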
Method in brief: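 Cells plated and incubated 5 h at 37 °C, dosed over a concentration range, incubated 16 h, then given Caspase-Glo 3/7 reagent for 1 h at room temperature before luminescence reading. Staurosporine (10 uM) defined full stimulation.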

[19] = Cellular Toxicity (caspase-3) BJ (AID 658); conditions: BJ fibroblasts, luminescence, normalized: DMSO 0%, staurosporine 100%; series mostly up to 91.7 µM
Method in brief: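 Readout: Caspase-Glo 3/7 luminescence increase in BJ cells after 16 hr treatment at 37 °C. Staurosporine and tamoxifen served as positive controls; AC50 values came from Hill modelling of data normalized to DMSO and 10 uM staurosporine.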

[20] = Cellular Toxicity (caspase-3) MRC-5 (AID 659); conditions: MRC-5 cells, luminescence, normalized: DMSO 0%, 10 µM staurosporine 100%; series mostly up to 91.7 µM;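 also: cells exposed to compound for 16 h at 37 °C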
Method in brief: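 Concentration-dependent caspase 3/7 activation is measured in human normal lung fibroblasts (MRC-5) following 16-hour treatment. AC50 values come from standard Hill-equation modeling of luminescence normalized to DMSO and 10 uM staurosporine.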

[21] = Cellular Toxicity (caspase-3) Mesangial (AID 660); conditions: mesangial cells, normalized: DMSO 0%, 100 µM tamoxifen 100%; series mostly up to 91.7 µM;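 also: cells exposed to compound for 16 h before the caspase read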
Method in brief: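 Concentration-response qHTS: compound-induced rise in caspase 3/7 luminescence in human mesangial cells after 16 h, normalized to DMSO and 100 uM tamoxifen controls.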

[22] = Cellular Toxicity (caspase-3) SK-N-SH (AID 661); conditions: SK-N-SH caspase-3 activation, qHTS, DMSO as zero, staurosporine as full; series mostly up to 91.7 µM
Method in brief: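 Caspase 3/7 activation is measured as a luminescence increase from aminoluciferin released by substrate cleavage in SK-N-SH cells after 16 hr compound treatment; values are AC50 from concentration-response curves.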

[23] = Cellular Toxicity (caspase-3) H-4-II-E (AID 663); conditions: H-4-II-E rat hepatoma, scaled: DMSO 0%, 100 µM tamoxifen 100%; series mostly up to 92.2 µM;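 also: cells exposed to compound for 16 hr before readout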
Method in brief: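 Apoptosis induction is scored as increased luminescence from caspase 3/7 substrate cleavage in rat hepatoma H-4-II-E cells exposed to compound for 16 hr. Activity is scaled between DMSO and 100 uM tamoxifen.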

Measured: Potency

CC(C)(c1cc(Br)c(O)c(Br)c1)c1cc(Br)c(O)c(Br)c1
inactive: [1] > 92 µM | [2] > 92 µM | [3] > 92 µM | [4] > 92 µM | [5] > 92 µM | [6] > 92 µM | [7] | [8] | [9] | [10] | [11] | [12] | [13] | [14] | [15] | [16] | [17] | [18] | [19] | [20] | [21] | [22] | [23]
